Inconclusive results are not listed. The source made the active and inactive calls. Unless noted, calls come from the whole dose curve; as a rule, active = well fitted curve in the direction sought with a large enough effect; inconclusive = small, poorly fitted or top-dose-only effect, or another doubt; inactive = no such curve, though single readings can be large; an effect the other way counts as inactive or inconclusive.
How the values were obtained:
[1] = molecular target: ATP-dependent 6-phosphofructokinase (Trypanosoma brucei brucei) (UniProt O15648); assay: qHTS Assay to Find Inhibitors of T. brucei phosphofructokinase: hit validation (AID 492961);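 note: luminescence reports ADP formed as PFK phosphorylates fructose-6-phosphate with ATP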
Chain of ATP-dependent 6-phosphofructokinase (Trypanosoma brucei brucei) (O15648 whole entry, looked up): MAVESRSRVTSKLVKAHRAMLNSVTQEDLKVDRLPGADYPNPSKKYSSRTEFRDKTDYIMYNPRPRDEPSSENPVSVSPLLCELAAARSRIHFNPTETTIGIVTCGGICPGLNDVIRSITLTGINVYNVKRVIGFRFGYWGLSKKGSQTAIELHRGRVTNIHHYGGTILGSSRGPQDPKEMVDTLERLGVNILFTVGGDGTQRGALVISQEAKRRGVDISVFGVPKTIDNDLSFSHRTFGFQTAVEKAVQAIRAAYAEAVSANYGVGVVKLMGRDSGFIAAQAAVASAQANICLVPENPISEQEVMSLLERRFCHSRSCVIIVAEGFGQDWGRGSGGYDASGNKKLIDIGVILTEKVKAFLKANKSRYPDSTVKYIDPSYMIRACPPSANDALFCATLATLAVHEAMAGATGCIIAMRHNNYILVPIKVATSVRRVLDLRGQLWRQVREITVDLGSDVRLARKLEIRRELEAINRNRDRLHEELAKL
Procedure, shortened: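 PFK 1.25 nM, F6P 0.5 mM, ATP 0.1 mM, MgCl2 5 mM, 0.1 M TEA pH 8.0, Tween20 0.01%, BSA 0.1%; 45 min RT. ADP-Glo two-step detection, luminescence. qHTS titration; curve fitting with curve-class categorization.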

[2] = molecular target: Ubiquitin carboxyl-terminal hydrolase 1 (Homo sapiens) (UniProt O94782); assay: Inhibitors of USP1/UAF1: Pilot qHTS (AID 504865);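 note: rhodamine fluorescence freed from ubiquitin-rhodamine substrate followed over time; top concentration of the series differs between compounds; nearly all actives have a fitted effect of over 35% in size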
Chain of Ubiquitin carboxyl-terminal hydrolase 1 (Homo sapiens) (O94782 whole entry, looked up): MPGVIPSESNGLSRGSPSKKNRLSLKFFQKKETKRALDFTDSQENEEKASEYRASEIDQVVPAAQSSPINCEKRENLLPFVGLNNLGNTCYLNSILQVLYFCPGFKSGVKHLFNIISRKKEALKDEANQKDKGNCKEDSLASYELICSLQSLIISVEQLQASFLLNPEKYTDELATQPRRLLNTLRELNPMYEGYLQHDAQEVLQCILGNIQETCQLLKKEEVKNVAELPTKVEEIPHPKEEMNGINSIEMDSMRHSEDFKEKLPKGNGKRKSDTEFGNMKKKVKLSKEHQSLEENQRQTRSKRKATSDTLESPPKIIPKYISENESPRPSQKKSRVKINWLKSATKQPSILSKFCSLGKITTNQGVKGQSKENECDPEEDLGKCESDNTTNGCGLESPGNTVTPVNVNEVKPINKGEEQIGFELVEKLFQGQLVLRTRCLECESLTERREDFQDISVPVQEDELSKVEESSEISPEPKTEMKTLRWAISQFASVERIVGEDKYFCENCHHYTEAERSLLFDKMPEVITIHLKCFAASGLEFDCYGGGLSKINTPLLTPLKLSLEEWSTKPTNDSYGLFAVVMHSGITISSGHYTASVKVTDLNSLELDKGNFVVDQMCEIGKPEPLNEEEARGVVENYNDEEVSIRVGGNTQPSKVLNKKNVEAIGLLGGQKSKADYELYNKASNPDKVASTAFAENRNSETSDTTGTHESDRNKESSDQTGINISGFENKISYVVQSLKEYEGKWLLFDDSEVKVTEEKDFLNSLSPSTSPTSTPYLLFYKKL
Procedure, shortened: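 USP1/UAF1 complex at 1 nM preincubated 15 min at room temperature with compound, then Ub-Rho substrate added at 150 nM final. Fluorescence (480/540 nm) read kinetically in 50 mM HEPES pH 7.8, 0.5 mM EDTA, 1 mM TCEP, 0.1 mg/ml BSA, 0.01% Tween-20.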

[3] = molecular target: Luciferin 4-monooxygenase (Photinus pyralis) (UniProt P08659); assay: Biochemical firefly luciferase enzyme assay for NPC (AID 624030);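 note: purified P. pyralis luciferase at 10 nM with luciferin and ATP substrate; nearly all actives have a fitted effect of over 70% in size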
Chain of Luciferin 4-monooxygenase (Photinus pyralis) (P08659 whole entry, looked up): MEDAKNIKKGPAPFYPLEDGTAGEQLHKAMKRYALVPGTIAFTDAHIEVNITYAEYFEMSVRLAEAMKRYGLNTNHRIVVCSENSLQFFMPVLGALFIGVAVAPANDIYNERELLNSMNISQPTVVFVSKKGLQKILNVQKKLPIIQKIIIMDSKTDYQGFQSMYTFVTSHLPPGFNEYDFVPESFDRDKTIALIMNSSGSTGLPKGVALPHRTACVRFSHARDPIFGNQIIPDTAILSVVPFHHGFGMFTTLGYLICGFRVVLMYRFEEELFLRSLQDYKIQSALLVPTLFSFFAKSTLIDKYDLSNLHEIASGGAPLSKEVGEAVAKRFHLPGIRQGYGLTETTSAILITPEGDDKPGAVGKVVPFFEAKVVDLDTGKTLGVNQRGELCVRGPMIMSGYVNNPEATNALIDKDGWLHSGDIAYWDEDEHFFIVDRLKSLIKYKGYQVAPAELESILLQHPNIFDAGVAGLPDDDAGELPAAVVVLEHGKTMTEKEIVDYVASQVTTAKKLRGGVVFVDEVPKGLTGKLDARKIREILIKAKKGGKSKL
Procedure, shortened: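 Counter-screen for direct inhibition of the luciferase enzyme by approved-drug library compounds, run at 10 nM enzyme in 50 mM Tris acetate (final). Luminescence was read within 5 min of enzyme-buffer addition and normalized to PTC124 versus DMSO (0%).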

[4] = S16 Schwann cell viability assay (CellTiter-Glo assay) (AID 624031);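 note: cellular ATP luminescence as a viability measure; nearly all actives have a fitted effect of over 70% in size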
Procedure, shortened: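 CellTiter-Glo ATP luminescence counter-screen in untransfected S16 rat Schwann cells, 24h compound exposure at 37 degree Celsius after overnight seeding (500-750 cells/well); response scaled between cell-free wells and DMSO (0% activity), curves classed by r2 and magnitude.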

[5] = S16 Schwann cell PMP22 intronic element beta-lactamase assay (AID 624044; calls by dose curve; note: nearly all actives have a fitted effect of over 15% in size); conditions: S16 rat Schwann cells, PMP22 element beta-lactamase FRET, 24 h; ratio activity, negative = inhibition: at 38.3 µM (top of the series) unless noted
Procedure, shortened: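 Rat S16 Schwann cells with beta-Lac driven by a PMP22 intronic element, compound-treated 24 h at 37 °C. LiveBLAzer FRET B/G read: 460 nm normalized to potassium clavulanate vs DMSO; 535 nm FRET as viability; concentration-effect curves classified.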

[6] = molecular target: Cytochrome P450 2D6 (Homo sapiens) (UniProt P10635); assay: Cytochrome P450 family 2 subfamily D member 6 (CYP2D6) small molecule antagonists: luciferase biochemical (cell-free) qHTS assay (AID 1645840; active = well fitted curve in the direction sought with a large enough effect in the repeat runs; an effect the other way counts as inactive or inconclusive; note: nearly all actives have a fitted effect of over 55% in size)
Chain of Cytochrome P450 2D6 (Homo sapiens) (P10635 whole entry, looked up): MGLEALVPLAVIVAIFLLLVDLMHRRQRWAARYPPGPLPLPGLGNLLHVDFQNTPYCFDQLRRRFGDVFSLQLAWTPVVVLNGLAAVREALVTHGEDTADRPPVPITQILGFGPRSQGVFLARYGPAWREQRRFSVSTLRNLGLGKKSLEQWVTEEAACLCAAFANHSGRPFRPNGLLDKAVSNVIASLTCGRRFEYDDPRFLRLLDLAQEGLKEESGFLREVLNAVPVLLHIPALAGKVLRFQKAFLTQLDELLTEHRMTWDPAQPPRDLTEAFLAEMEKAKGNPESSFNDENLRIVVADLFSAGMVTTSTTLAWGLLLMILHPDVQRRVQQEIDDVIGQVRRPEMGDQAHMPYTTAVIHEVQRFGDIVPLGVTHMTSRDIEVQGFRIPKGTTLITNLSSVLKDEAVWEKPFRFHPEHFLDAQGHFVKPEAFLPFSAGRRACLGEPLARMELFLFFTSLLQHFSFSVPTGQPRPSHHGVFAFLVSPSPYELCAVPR
Procedure, shortened: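 P450-Glo luminescent screen: recombinant CYP2D6 enzyme–proluciferin substrate mix preincubated with compound 10 min at room temperature, then NADPH regeneration added for 1 h at room temperature. Detection reagent added for 20 min; luciferin light read as relative luminescence units.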

[7] = molecular target: Cytochrome P450 3A4 (Homo sapiens) (UniProt P08684); assay: Cytochrome P450 family 3 subfamily A member 4 (CYP3A4) small molecule antagonists: luciferase qHTS assay (AID 1645841; active = well fitted curve in the direction sought with a large enough effect in the repeat runs; an effect the other way counts as inactive or inconclusive; note: nearly all actives have a fitted effect of over 45% in size)
Chain of Cytochrome P450 3A4 (Homo sapiens) (P08684 whole entry, looked up): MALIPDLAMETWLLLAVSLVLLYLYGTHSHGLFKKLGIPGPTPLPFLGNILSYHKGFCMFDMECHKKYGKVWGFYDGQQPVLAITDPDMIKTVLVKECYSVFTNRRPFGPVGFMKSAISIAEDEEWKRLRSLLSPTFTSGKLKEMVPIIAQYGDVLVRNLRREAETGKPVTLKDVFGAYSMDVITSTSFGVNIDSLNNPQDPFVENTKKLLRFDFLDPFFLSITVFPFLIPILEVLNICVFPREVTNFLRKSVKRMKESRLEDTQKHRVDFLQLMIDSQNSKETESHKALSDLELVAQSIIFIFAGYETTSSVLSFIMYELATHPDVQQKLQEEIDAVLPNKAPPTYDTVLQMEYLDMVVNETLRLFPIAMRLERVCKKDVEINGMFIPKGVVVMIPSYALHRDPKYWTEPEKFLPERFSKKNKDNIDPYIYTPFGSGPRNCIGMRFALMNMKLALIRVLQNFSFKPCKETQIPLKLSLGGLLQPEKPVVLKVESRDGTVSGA
Procedure, shortened: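 P450-Glo CYP3A4 enzyme with proluciferin substrate was preincubated with DMSO-dissolved compounds for 10 min at room temperature. NADPH regeneration solution started a 1 h reaction. Detection reagent stopped it, and luminescence was read after 20 min.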

[8] = qHTS profiling for inhibitors of Plasmodium falciparum proliferation (AID 504749); note: potency is the fitted concentration of half-maximal effect; nearly all actives have a fitted effect of over 60% in size; conditions: P. falciparum in erythrocytes, SYBR Green DNA, 72 h
Procedure, shortened: (§1)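 Parasite proliferation within erythrocytes, 72 h exposure. Endpoint: SYBR Green I fluorescence after overnight lysis at room temperature. Controls: 0.29 uM artemisinin, DMSO.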

3D7 = assay: as above; conditions: P. falciparum in erythrocytes, SYBR Green DNA, 72 h; series mostly up to 28.7 µM
Procedure, shortened: as §1

7G8 = assay: as above; conditions: P. falciparum in erythrocytes, SYBR Green DNA, 72 h; series mostly up to 12.8 µM
Procedure, shortened: as §1

AA1029 = assay: as above; conditions: P. falciparum in erythrocytes, SYBR Green DNA, 72 h; series mostly up to 28.7 µM
Procedure, shortened: as §1

AS120 = assay: as above; conditions: P. falciparum in erythrocytes, SYBR Green DNA, 72 h; series mostly up to 28.7 µM
Procedure, shortened: as §1

ATS189 = assay: as above; conditions: P. falciparum in erythrocytes, SYBR Green DNA, 72 h; series mostly up to 28.7 µM
Procedure, shortened: as §1

ATS95 = assay: as above; conditions: P. falciparum in erythrocytes, SYBR Green DNA, 72 h; series mostly up to 28.7 µM
Procedure, shortened: as §1

C2A = assay: as above; conditions: P. falciparum in erythrocytes, SYBR Green DNA, 72 h; series mostly up to 28.7 µM
Procedure, shortened: as §1

CP191 = assay: as above; conditions: P. falciparum in erythrocytes, SYBR Green DNA, 72 h; series mostly up to 28.7 µM
Procedure, shortened: as §1

CP192 = assay: as above; conditions: P. falciparum in erythrocytes, SYBR Green DNA, 72 h; series mostly up to 28.7 µM
Procedure, shortened: as §1

CP194 = assay: as above; conditions: P. falciparum in erythrocytes, SYBR Green DNA, 72 h; series mostly up to 28.7 µM
Procedure, shortened: as §1

CP201 = assay: as above; conditions: P. falciparum in erythrocytes, SYBR Green DNA, 72 h; series mostly up to 28.7 µM
Procedure, shortened: as §1

CP203 = assay: as above; conditions: P. falciparum in erythrocytes, SYBR Green DNA, 72 h; series mostly up to 28.7 µM
Procedure, shortened: as §1

CP211 = assay: as above; conditions: P. falciparum in erythrocytes, SYBR Green DNA, 72 h; series mostly up to 28.7 µM
Procedure, shortened: as §1

CP215 = assay: as above; conditions: P. falciparum in erythrocytes, SYBR Green DNA, 72 h; series mostly up to 28.7 µM
Procedure, shortened: as §1

CP217 = assay: as above; conditions: P. falciparum in erythrocytes, SYBR Green DNA, 72 h; series mostly up to 28.7 µM
Procedure, shortened: as §1

CP237 = assay: as above; conditions: P. falciparum in erythrocytes, SYBR Green DNA, 72 h; series mostly up to 28.7 µM
Procedure, shortened: as §1

CP238 = assay: as above; conditions: P. falciparum in erythrocytes, SYBR Green DNA, 72 h; series mostly up to 28.7 µM
Procedure, shortened: as §1

CP247 = assay: as above; conditions: P. falciparum in erythrocytes, SYBR Green DNA, 72 h; series mostly up to 28.7 µM
Procedure, shortened: as §1

CP250 = assay: as above; conditions: P. falciparum in erythrocytes, SYBR Green DNA, 72 h; series mostly up to 12.8 µM
Procedure, shortened: as §1

CP252 = assay: as above; conditions: P. falciparum in erythrocytes, SYBR Green DNA, 72 h; series mostly up to 12.8 µM
Procedure, shortened: as §1

CP256 = assay: as above; conditions: P. falciparum in erythrocytes, SYBR Green DNA, 72 h; series mostly up to 28.7 µM
Procedure, shortened: as §1

CP260 = assay: as above; conditions: P. falciparum in erythrocytes, SYBR Green DNA, 72 h; series mostly up to 28.7 µM
Procedure, shortened: as §1

Measured: Potency

O=[As]O[As]=O (stereo unspecified)
active: [8]; parasite line A 8.91 µM | [8]; parasite line B 8.91 µM | 3D7 11.2 µM | 7G8 3.98 µM | AA1029 11.2 µM | AS120 11.2 µM | ATS189 8.91 µM | ATS95 10 µM | C2A 12.6 µM | CP191 11.2 µM | CP192 9.53 µM | CP194 13.5 µM | CP201 13.5 µM | CP203 10.7 µM | CP211 12 µM | CP215 13.5 µM | CP217 7.94 µM | CP237 11.2 µM | CP238 8.91 µM | CP247 7.94 µM | CP250 7.94 µM | CP252 12.6 µM | CP256 8.91 µM | CP260 6.31 µM
inactive: [1] | [2] | [3] | [4] | [5] | [6] | [7]
